Screening results from PubChem.
Env fusion inh – HIV envelope-mediated fusion inhibition; AID 651610; inhibition, % at 12.3 µM; HeLa-JRFL Env/CEM21 cell fusion, luciferase; 360,000 tested, 1.1% active;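 active means mean replicate inhibition score of at least 50 and every replicate individually at or above 50; inconclusive means only one of the two criteria met; inactive means mean below 50 and not all replicates reaching 50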;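 further: 0% = plate neutral controls and 100% = maraviroc near 300 nM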
MITF TRPM1 HTS – increases MITF-driven TRPM1 promoter luciferase signal. SK-MEL-5 TRPM1-promoter luciferase, 24 h; % of positive control, neutral wells = 0. activation, % at 12.5 µM. 300,000 tested, 0.75% active. AID 588334;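 active means mean activation of at least 80% with every replicate also reaching 80%; inconclusive means mean reaches 80% but some replicate falls short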;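 further: 0% = neutral control wells and 100% = parthenolide positive control wells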
Wnt bcat act – activators of Wnt/beta-catenin signaling; activation, % at 9.35 µM; 300,000 tested, 1.2% active; Wnt/beta-catenin reporter cell assay, activator, plate reader; AID 743398; in the data active means activation above about 30%, passing the limit was not always enough; inconclusive means no clear call, values can overlap the other calls;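 further: 0% = neutral control wells and 100% = positive control wells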
miR-122 sensor – miR-122 inhibition in Huh7 cells | activation (reporter increase), % at 12.5 µM | 340,000 tested, 0.3% active | Huh7 miR-122 Renilla luciferase sensor, 48 h; neutral wells = 0, positive control = 100 | AID 602342;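 active means mean replicate activation score at least 90 and every replicate individually at or above 90; inconclusive means only one of the two criteria met; inactive means neither criterion met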;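 further: higher luciferase means less miR-122 activity so hits act as miR-122 inhibitors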
esBAF inh – SWI/SNF esBAF complex inhibition. AID 602393. reporter increase, % at 12.5 µM. mouse ES cells, Bmi1-luciferase knock-in reporter, 24 h; 100% = twice the neutral-well signal. 350,000 tested, 2% active; in the data active means activation above about 40%; inconclusive means no clear call, values can overlap the other calls;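 further: 0% = median of the plate's neutral control wells and 100% = double that signal; a rise in the Bmi1 reporter signal indicates esBAF inhibition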
An asterisk follows results filed as active; ? = inconclusive; · = no result given; [ ] = dose if it differs, or a comment. A selection: hits, their analogues and other compounds. The true share with any hit is near 3.4%.

SMILES	Env fusion inh	MITF TRPM1 HTS	Wnt bcat act	miR-122 sensor	esBAF inh
CC(C)(C)C(=O)Nc1ccc(C(=O)Nc2cccnc2)cc1	-43.0	68.9	49.0*	0.0	20.8
Cc1cc(C)n2ncc(-c3cccc(Br)c3)c2n1	-0.2	-4.3	9.4	9.9	23.6
O=C(C[C@@H]1C[C@H]2c3cc(NC(=O)Nc4ccc(F)cc4)ccc3O[C@H]2[C@H](CO)O1)NCC1CC1	94.8*[16.7 µM]	·	·	-2.7[16.7 µM]	-0.1
O=C(c1cc(-c2ccccc2Cl)on1)N1CCCC1	-35.2	-7.7	7.9	-1.5	-62.6
O=C(NCc1cccc(Cl)c1)c1ccc(-c2cccnc2)c2ccoc12	-16.7	·	4.3	-3.4	25.0
Oc1ccc(-c2csc(Nc3ccc4c(c3)OCO4)n2)c(O)c1	-175.9	54.1	45.9*	1.8	-2.9
O=c1c2c3c(sc2nc2n1CCCCC2)CCCC3	-151.6	·	39.4*	-9.1	50.2*
C[C@@H]1CCCCO[C@@H](CN(C)C(=O)Nc2ccc3c(c2)OCO3)[C@@H](C)CN([C@H](C)CO)C(=O)c2cc(NS(=O)(=O)c3cccs3)ccc2O1	4.3[16.7 µM]	·	·	-2.3[16.7 µM]	-2.8
O=C(CCC(=O)Nc1ccc(F)cc1)N/N=C/c1ccc(O)cc1O	-1.7	-7.4	-0.6	0.7	·
CCOC(=O)c1ccc(NCc2nc3ccccc3[nH]2)cc1	·	57.3	?	-4.2	50.4*
O=C(Oc1ccc(-c2ccccc2)cc1)N1CCCCC1	·	126.7*	·	0.9	?
O=C(NCc1ccc(F)cc1)C(c1ccco1)N(C(=O)c1csnn1)c1ccccc1 (stereo unspecified)	9.6	-9.0	-1.9	7.6	1.3
O=C(Nc1ncccc1O)c1ccc(Oc2ccccc2)cc1	-12.5	47.2	37.2*	-8.6	-1.2
O=C(CSc1cccs1)Nc1ccc2ccccc2c1	-107.8	·	·	7.6	59.5*
CCSc1ncccc1-c1nc2ccccc2[nH]1	-4.1	3.8	15.2	-5.8	20.9
CCCNC(=O)C[C@H]1CC[C@@H]2[C@@H](COc3ccc(NC(=O)c4cccc(OC)c4)cc3C(=O)N2C)O1	1.4[16.7 µM]	·	·	5.8[16.7 µM]	0.2
CN(C)C(=O)C[C@H]1CC[C@H]2[C@@H](COc3ccc(NC(=O)Nc4cccc(Cl)c4)cc3C(=O)N2C)O1	·	·	·	36.7[16.7 µM]	-2.1
O=C(NCCc1ccccc1)C(=Cc1ccc(C(=O)O)cc1)C(=O)NCCc1ccccc1	8.6	-7.4	-1.0	-9.0	0.2
C[C@@H](NC(=O)[C@H]1[C@H](CO)[C@H]2Cn3c(cccc3=O)[C@@H]1N2C(=O)C1CC1)c1ccccc1	·	·	·	-11.5[16.7 µM]	0.0
C[C@@H]1CN([C@H](C)CO)S(=O)(=O)c2ccc(/C=C/c3ccccc3)cc2O[C@H]1CN(C)C(=O)CN1CCOCC1	·	·	·	24.6[16.7 µM]	3.4
CCCNC(=O)C1CC(=O)N(c2ccc(OCc3ccc(F)cc3)cc2)C1 (stereo unspecified)	-36.6	49.3	9.5	1.9	?
O=C(NCc1cccnc1)c1cc(-c2ccccc2)on1	·	18.6	·	-1.2	47.4*
O=[N+]([O-])c1ccc2c(c1)CO[C@@]21O[C@H](CCO)C[C@H](O)[C@H]1O	60.1*	·	-3.3	-2.6	-4.4
Cc1ccc(NC(=O)Cc2nc(CSc3nnc(-c4ccc5c(c4)OCO5)o3)cs2)cc1	-71.9	·	18.4	-2.8	51.0*
C=CCn1cccc(C(=O)Nc2ccc(OC)c(Cl)c2)c1=O	·	61.5	·	5.6	56.2*
SMILES	Env fusion inh	MITF TRPM1 HTS	Wnt bcat act	miR-122 sensor	esBAF inh
COc1ccccc1NS(=O)(=O)c1cc(NC(=O)CC(C)(C)C)ccc1N1CCOCC1	6.7	-0.1	-1.0	34.2	·
O=C1NCCN(Cc2cccc(Oc3ccccc3)c2)C1CC(=O)N1CCCCC1 (stereo unspecified)	71.7*	-5.3	1.2	·	-3.4
COc1ccc(/C=N/NC(=O)c2ccoc2C)cc1COc1c(C)cccc1C	76.3*	·	16.3	11.8	50.0*
c1ccc(-c2onc3cc4c(cc23)OCCO4)cc1	·	106.4*	·	4.9	68.4*
CCOc1ccc(-c2c(C(=O)N/N=C/c3ccc(C)cc3)nnn2-c2nonc2N)cc1	-5.6	·	0.9	·	5.9
Cc1nc2ccc(NC(=O)c3cncc(Br)c3)cc2s1	15.5	92.5*	18.1	10.0	5.6
C[C@@H]1CN([C@H](C)CO)C(=O)c2cc(NS(C)(=O)=O)ccc2O[C@H]1CN(C)Cc1ccc(Cl)c(Cl)c1	4.9[16.7 µM]	·	·	-2.5[16.7 µM]	4.5
Cc1ccc(-n2nnnc2SCC(=O)c2c(N)n(CC(C)C)c(=O)n(C)c2=O)cc1	58.9*	-13.8	·	24.5	6.6
CCNC(=O)C[C@@H]1CC[C@@H]2[C@H](COc3ccc(NC(=O)Nc4ccccc4C)cc3C(=O)N2C)O1	-6.8[16.7 µM]	·	·	-7.2[16.7 µM]	-3.4
O=C(Nc1ccon1)c1ccc(OC2CCCC2)cc1	-70.8	?	46.2*	-24.3	·
Cn1cc(C(=O)C(=O)NCCc2ccccc2)c2ccccc21	-66.3	14.2	1.4	8.0	4.3
